The values below come from PubChem BioAssay AID743135 (Broad Institute, 2013).

Records with an inconclusive call do not appear. Unmarked numbers belong to inactive results. Activity calls are given as the source filed them.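 How the source made its calls: active means fitted drop in cell viability signal with half-maximal potency at most twice the top valid dose; inconclusive means flat fit with a 30 to 70% drop, or poor fit; inactive means opposite direction, flat within 30%, or potency beyond limit.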

The experiment in a line: HEK293 cell cytotoxicity, dose response, cytotoxicity control, ATP luminescence, dry powder, Set3, 50 µM top (AID 743135). The conditions noted are these: HEK293T viability, CellTiter-Glo ATP luminescence, 72 h; series mostly up to 50 µM.
Consider `Cc1c(C(=O)O)sc2nc(/C=C/c3cc4ccccc4cn3)[nH]c(=O)c12`, for which the result was inactive.
The same measure, in the same setting: the entry for `Cc1c(C(=O)O)sc2nc(/C=C/c3ccccc3)[nH]c(=O)c12` is “inactive”.
Regarding `Cc1c(C(=O)O)sc2nc(/C=C/c3cccnc3N)[nH]c(=O)c12`, the activity change, negative = cytotoxicity was -17.4% [at 12 µM].
Consider `COc1cccc(/C=C/c2nc3sc(C(=O)O)c(C)c3c(=O)[nH]2)c1`, for which the result was inactive.
On the same count and under the same terms, the value for `Cc1c(C(=O)O)sc2nc(/C=C/c3cccc(OC(F)(F)F)c3)[nH]c(=O)c12` was “inactive”.
On the same count and under the same terms, the value for `Cc1c(C(=O)O)sc2nc(/C=C/c3ccccn3)[nH]c(=O)c12` was “inactive”; that for `Cc1c(C(=O)O)sc2nc(/C=C/c3ccc4[nH]ccc4c3)[nH]c(=O)c12` was “inactive”.
As to `Cc1c(C(=O)O)sc2nc(/C=C/c3ccc(O)cn3)[nH]c(=O)c12`, the activity change, negative = cytotoxicity is 6.21% [at 1.2 µM].
Turning to `Cc1c(C(=O)O)sc2nc(/C=C/c3cccc(C(=O)O)c3)[nH]c(=O)c12`, the compound was classed as inactive.
On the same count and under the same terms, the entry for `Cc1c(C(=O)O)sc2nc(/C=C/c3cccc(O)c3)[nH]c(=O)c12` is “inactive”; for `Cc1c(C(=O)O)sc2nc(/C=C/c3ccnc4ccccc34)[nH]c(=O)c12` it is “inactive”.
On the same count and under the same terms, the value for `Cc1c(C(=O)O)sc2nc(/C=C/c3cccc([N+](=O)[O-])c3)[nH]c(=O)c12` was “inactive”; that for `Cc1c(C(=O)O)sc2nc(/C=C/c3cccc(N4CCNCC4)c3)[nH]c(=O)c12` was “inactive”; that for `Cc1c(C(=O)O)sc2nc(/C=C/c3cccc(C(N)=O)c3)[nH]c(=O)c12` was “inactive”.
The same measure, in the same setting: the value for `Cc1c(C(=O)O)sc2nc(CCc3cccc(O)c3)[nH]c(=O)c12` was “inactive”.
Take `Cc1c(C(=O)O)sc2nc(/C=C/c3ccc4ccccc4c3)[nH]c(=O)c12`: the compound was classed as inactive.
On the same count and under the same terms, the value for `Cc1c(C(=O)O)sc2nc(/C=C/C3CC3)[nH]c(=O)c12` was “inactive”; that for `Cc1c(C(=O)O)sc2nc(/C=C/c3cccc(N)c3)[nH]c(=O)c12` was “inactive”.
For the compound `Cc1c(C(=O)O)sc2nc(/C=C/c3ccc4[nH]ccc4n3)[nH]c(=O)c12`, the activity change, negative = cytotoxicity was -5.92% [at 12 µM].
Turning to `Cc1c(C(=O)O)sc2nc(/C=C/c3cnc4ccccc4c3)[nH]c(=O)c12`, the call was inactive.
Still for that read-out and setting: the value for `Cc1c(C(=O)O)sc2nc(/C=C/c3cccc(N4CCOCC4)n3)[nH]c(=O)c12` was “inactive”; that for `Cc1c(C(=O)O)sc2nc(/C=C/c3cccc(F)c3)[nH]c(=O)c12` was “inactive”; that for `Cc1c(C(=O)O)sc2nc(/C=C/c3ccccc3O)[nH]c(=O)c12` was “inactive”.
On the same count and under the same terms, the entry for `Cc1c(C(=O)O)sc2nc(/C=C/C=C/c3ccccc3)[nH]c(=O)c12` is “inactive”.
Still for that read-out and setting: the entry for `Cc1c(C(=O)O)sc2nc(/C=C/c3ccc4cc[nH]c4c3)[nH]c(=O)c12` is “inactive”; for `Cc1c(C(=O)O)sc2nc(/C=C/c3cccc(C(F)(F)F)c3)[nH]c(=O)c12` it is “inactive”; for `Cc1c(C(=O)O)sc2nc(/C=C/c3cccc(=O)[nH]3)[nH]c(=O)c12` it is “inactive”.
Take `Cc1c(C(=O)O)sc2nc(/C=C/c3ccc(N)nc3)[nH]c(=O)c12`: the result was inactive.
Consider `Cc1c(C(=O)O)sc2nc(/C=C/c3cccnc3)[nH]c(=O)c12`, for which the result was inactive.
